Data: PubChem BioAssay (NCI)
Compounds without any hit were thinned out: in the full panel of roughly 83,000, 20% have a hit.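 The endpoint reported here, percent growth, reads 100 for growth as untreated, 0 for no net growth and -100 for all cells dead.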 A number with no mark means an inactive call. Active and inactive are the calls of the source. How the source made its calls: active means growth percent below 10; inactive means the rest.

Tests used:
Assay in all cases: NCI-60 one-dose screen, 48 h (100 = growth as untreated, 0 = no growth, -100 = all killed)
Conditions in all cases: 10 µM unless noted
[1] = tested on: T-47D breast
[2] = tested on: BT-549 breast
[3] = tested on: MDA-MB-435 melanoma
[4] = tested on: SW-620 colon
[5] = tested on: MCF7 breast
[6] = tested on: HCT-116 colon
[7] = tested on: HCC-2998 colon
[8] = tested on: KM12 colon
[9] = tested on: MDA-MB-468 breast

Row | SMILES | growth [1] | growth [2] | growth [3] | growth [4] | growth [5] | growth [6] | growth [7] | growth [8] | growth [9]
1 | O=S(=O)(Nc1cccc(-n2cnc3cc(-c4ccc(O)cc4)ccc32)c1)C1CC1 | 27.3% | 14.3% | -21.3% (active) | 31.1% | 21.8% | 13.4% | 40.8% | 6.07% (active) | 3.78% (active)
2 | COc1ccc(-c2nc3cc(C)ccc3n2CC(=O)N=Nc2c(O)[nH]c3ccc(OC)cc23)cc1 | -60% (active) | -85.4% (active) | -67.8% (active) | -48.2% (active) | -50.3% (active) | -97.4% (active) | -67.9% (active) | -79.5% (active) | -77.1% (active)
3 | O=C(c1ccccc1)c1ccc2nc(-c3ccc(F)cc3)[nH]c2c1 | 47.5% | 40.1% | 57.6% | 28.2% | 35.9% | 41.7% | 91% | 65% | 42.8%
4 | CC1(C)CC[C@]2(C(=O)O)CC[C@]3(C)C(=CCC4[C@@]5(C)C[C@@H](O)[C@@H]6OC(c7ccc(F)cc7)OC[C@@]6(C)C5CC[C@]43C)C2C1 (some centres not stated) | 33.3% | 26% | 48.9% | 23.7% | 12.8% | 8.81% (active) | 18.1% | 12.3% | 13.7%
5 | CC(C)(C)OC(=O)/C=C/c1cccc2c1C(=O)NC(C)(c1cc3cc(Cl)ccc3oc1=O)N2 (configuration not stated) | -3.39% (active) | 15.2% | 62.2% | 55.7% | 17.5% | 31.5% | 52.9% | 19.9% | 11.6%
6 | Cn1cc(-c2cc(N)n3nc(-c4cn(C)c5ccc(Cl)cc45)cc3n2)c2ccccc21 | 101% | 118% | 101% | 114% | 98.8% | 104% | 105% | 109% | 96.4%
7 | Cc1ccc(NC(=O)CN2CCN(c3ncnc4c3cnn4-c3ccccc3)CC2)cc1 | 78.9% | 85% | 94.2% | 99.9% | 74.2% | 76.3% | 102% | 89.9% | 87.1%
8 | N/C(=N\N=C\c1ccc([N+](=O)[O-])cc1)c1c(N)nc(=S)[nH]c1-c1ccc(Cl)cc1Cl | 95.3% | 75.6% | 108% | 108% | 88.2% | 85.2% | 106% | 108% | 90.8%
9 | N=C1N=C(SCc2nc3ccccc3[nH]2)NC(=O)/C1=C/c1ccc(Cl)cc1 | 93.2% | 114% | 102% | 98.5% | 96.9% | 105% | 109% | 104% | 116%
10 | C#CCOc1ccc(/C=N/Nc2nc(-c3ccc(F)cc3)cs2)cc1OC | 35.4% | 24.5% | 56.2% | 86.7% | 35.3% | 44.6% | 92.9% | 59.9% | 51.3%
11 | CCCCSc1nc(NCCc2c[nH]c3ccccc23)c(C#N)c(-c2ccccc2)n1 | -0.0859% (active) | 70.2% | 49.2% | 4.59% (active) | 3.23% (active) | 4.22% (active) | 16.3% | 7.79% (active) | 3.04% (active)
12 | S=C(Nc1ccccc1)Nc1ccc(OCc2nc3ccccc3[nH]2)cc1 | 36.1% | 49.4% | 24.6% | 48% | 20.2% | 35.6% | 17.3% | -32% (active) | 21.9%
13 | CC(=O)/C=C/c1cccc2c1C(=O)NC(C)(c1cc3cc(Br)ccc3oc1=O)N2 (configuration not stated) | 32% | -8.15% (active) | 42.3% | 32.3% | 13.4% | 15.1% | 23.3% | 25.3% | -6.53% (active)
14 | CC1[C@H]2[C@H](C[C@H]3[C@@H]4CC=C5c6sc(Nc7ccccc7F)nc6CC[C@]5(C)[C@H]4CC[C@@]32C)O[C@]12CC[C@@H](C)CO2 (some centres not stated) | -60.2% (active) | 55.2% | -83.5% (active) | -75.4% (active) | -66.8% (active) | -94.3% (active) | -82.1% (active) | -90.7% (active) | -63.1% (active)
15 | COc1ccc2oc(=O)c(C3(C)NC(=O)c4c(/C=C/C(=O)OC(C)(C)C)cccc4N3)cc2c1 (configuration not stated) | 6.58% (active) | 3.69% (active) | 46.7% | 63.8% | 24.1% | 30% | 62.1% | 47% | 31.7%
16 | CC1(c2cc3cc(Cl)ccc3oc2=O)NC(=O)c2c(/C=C/C(=O)OC3CC4CCC3(C)C4(C)C)cccc2N1 (configuration not stated) | 24.4% | 59.3% | 81% | 73% | 37.4% | 40.4% | 82.6% | 64.8% | -6.79% (active)
17 | Cc1cc2nc3c4ccccc4n(CCNCCN(C)C)c3nc2cc1C | 52.2% | 23.8% | 8.22% (active) | -19.6% (active) | -28.8% (active) | -57.8% (active) | -56.7% (active) | 27.4% | -54.4% (active)
18 | COCOc1cc2c(=O)c(C)c(C(=O)N[C@@H](Cc3ccccc3)C(O)C(=O)NCc3ccccc3)oc2cc1OC (some centres not stated) | 40.7% | -35.5% (active) | 11.2% | 31.1% | 17.3% | -10.4% (active) | 57.3% | -32.6% (active) | 13.9%
19 | CCN1C(=O)/C(=N\N=C(/C)c2ccc3c(c2)Nc2ccccc2S3)c2cc(Cl)ccc21 | 34.3% | 48.8% | 29.6% | 85.9% | 17.6% | 48.8% | 102% | 47.3% | 9.33% (active)
20 | Cc1ccc(S(=O)(=O)c2nc(S(=O)(=O)c3ccc(C)cc3)c(Cl)s2)cc1 | -24.6% (active) | 26.3% | 50.5% | -63.1% (active) | -57.1% (active) | -46.2% (active) | 58.8% | 23.9% | -78.8% (active)
21 | C=C1CCC2C3(C)COC(c4cccs4)OC3CCC2(C)C1CC(Sc1ccccc1)C1=CCOC1=O (configuration not stated) | 82.3% | 25.8% | 87.2% | 80% | 38.2% | 32.4% | 81.5% | 89.2% | 90.5%
22 | Cn1cc(NC(=O)c2cc(NC(=O)c3ccc(C#Cc4ccccc4)cc3)cn2C)cc1C(=O)NCCCN1CCOCC1 | 22.2% | 73.5% | -56.6% (active) | -44.3% (active) | -93.1% (active) | -87.3% (active) | -56% (active) | 3.14% (active) | -69.7% (active)
23 | Cc1ccc(NCC(=O)Cn2cc(COc3ccc(C=Nc4cnc5ccccc5c4)cc3)nn2)cc1 | 105% | 115% | 113% | 113% | 102% | 110% | 101% | 105% | 100%
24 | O=C1/C(=C/C2=Cc3ccccc3OC2)SC(=S)N1c1ccccc1F | 95% | 77.8% | 108% | 112% | 78.4% | 96.4% | 109% | 102% | 99%
25 | CN(C)c1nc(NCCNS(=O)(=O)c2ccc(C3=Nc4c(N)nc(N)nc4NC(c4ccc(C(F)(F)F)cc4)C3)cc2)nc(Nc2ccc(F)cc2)n1 (configuration not stated) | 9.22% (active) | 19.3% | 9.17% (active) | 11.7% | -28.2% (active) | 2.12% (active) | -32.1% (active) | -4.83% (active) | -46.2% (active)
26 | Cc1cccc(-c2nc(Nc3ccc(C)c(S(N)(=O)=O)c3)c3ccccc3n2)c1 | 29.1% | 75.6% | 34.9% | 23.7% | 1.69% (active) | 25.3% | -63.7% (active) | -24.8% (active) | 13.4%
27 | O=C(COc1ccc(NC(=O)Nc2ccccc2)cc1)N=Nc1c(O)[nH]c2ccc([N+](=O)[O-])cc12 | -43.7% (active) | -42.6% (active) | -18.3% (active) | 4.08% (active) | -2.45% (active) | -55.9% (active) | -47.9% (active) | -62% (active) | -69.7% (active)
28 | CCCS(=O)(=O)N1CCCC(C(=O)Nc2nc3ccc(NC(=O)c4ccc(F)c(OC)c4F)cc3s2)C1 (configuration not stated) | -0.579% (active) | -11.9% (active) | 36.4% | 81.6% | 13.1% | 31.1% | 72.5% | 41.3% | 18.5%
